From PubChem BioAssay
Activity calls are given as the source filed them. Unless noted, the rule behind the calls is not given here.

Key:
[1] = compound effects on lung adenocarcinoma cell viability – A549, calcein-AM fluorescence, 48 h, basal, profiling panel (AID 1162); settings: higher = more signal; note: test concentration not given here
[2] = compound effects on differentiated 3T3-L1 adipocyte viability – cell-based, 3T3-L1 adipocytes, calcein-AM fluorescence, 48 h, basal, profiling panel (AID 1163); settings: 3T3-L1 adipocytes viability, higher = more signal; note: test concentration not given here
[3] = compound effects on hepatocellular carcinoma cell viability – HepG2, calcein-AM fluorescence, 48 h, basal, profiling panel (AID 1164); settings: higher = more signal; note: test concentration not given here
[4] = compound effects on multiple myeloma cell viability – MM1S, calcein-AM fluorescence, 48 h, basal, profiling panel (AID 1165); settings: higher = more signal;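 note: viability of MM1S multiple myeloma cells under basal unstimulated conditions; test concentration not given here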
[5] = calcein-AM signal in unstimulated myeloma cells – cell-based, calcein-AM fluorescence, 48 h, PK04 Diversity Set, profiling panel (AID 1166); settings: RPMI8226 myeloma viability, higher = more signal;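 note: cells grown under basal conditions without added stimulus; test concentration not given here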
[6] = JC-1 mitochondrial signal, unstimulated HepG2 cells – cell-based, JC-1 fluorescence, 24 h, 100 nL compound, profiling panel (AID 1167); settings: HepG2 mitochondrial potential, higher = more signal; note: test concentration not given here
[7] = JC-1 mitochondrial signal, unstimulated adipocytes – cell-based, JC-1 fluorescence, 3T3-L1 adipocytes, 24 h, 100 nL compound, profiling panel (AID 1168); settings: JC-1 mitochondrial fluorescence, higher = more signal, called active from +8 up or from −8 down; note: test concentration not given here
[8] = JC-1 mitochondrial signal, unstimulated myeloma cells – cell-based, JC-1 fluorescence, RPMI8226, 24 h, 100 nL compound, profiling panel (AID 1169); settings: JC-1 mitochondrial potential fluorescence, higher = more signal; note: test concentration not given here
[9] = JC-1 mitochondrial signal, unstimulated MM1S myeloma – cell-based, JC-1 fluorescence, 24 h, 100 nL compound, profiling panel (AID 1170); settings: MM1S mitochondrial potential, higher = more signal; note: test concentration not given here
[10] = resazurin metabolic signal in A549 cells – cell-based, resazurin fluorescence, 24 h, PK04 Diversity Set, profiling panel (AID 1171); settings: A549 viability, higher = more signal, called active from +8 up or from −8 down; note: test concentration not given here
[11] = resazurin metabolic signal in HepG2 cells – cell-based, resazurin fluorescence, 24 h, PK04 Diversity Set, profiling panel (AID 1172); settings: HepG2 viability, higher = more signal; note: test concentration not given here
[12] = budding yeast growth changes without added modifier – OD600, strain BY4716, 24 h, basal condition, primary screen (AID 1173); settings: S. cerevisiae BY4716 growth, OD600, 24 h; higher = more signal, called active from +8 up or from −8 down
[13] = viability profiling in MM1S myeloma cells – cell-based, resazurin fluorescence, basal, 24 h, PK04 Diversity Set, profiling panel (AID 1174); settings: higher = more signal, called active from +8 up or from −8 down; note: test concentration not given here
[14] = biological target: Dihydroorotate dehydrogenase (quinone), mitochondrial (Plasmodium falciparum (isolate 3D7)) (UniProt Q08210); assay: inhibition of P. falciparum DHODH – biochemical, C-terminal His tag, absorbance 600 nm, primary screen (AID 1175); settings: PfDHODH enzyme, DCIP absorbance 600 nm; higher = more signal, called active from +8 up or from −8 down;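 note: recombinant parasite enzyme with a five histidine tag at its C terminus; test concentration not given here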
Chain of Dihydroorotate dehydrogenase (quinone), mitochondrial (Plasmodium falciparum (isolate 3D7)) (Q08210 whole entry, looked up): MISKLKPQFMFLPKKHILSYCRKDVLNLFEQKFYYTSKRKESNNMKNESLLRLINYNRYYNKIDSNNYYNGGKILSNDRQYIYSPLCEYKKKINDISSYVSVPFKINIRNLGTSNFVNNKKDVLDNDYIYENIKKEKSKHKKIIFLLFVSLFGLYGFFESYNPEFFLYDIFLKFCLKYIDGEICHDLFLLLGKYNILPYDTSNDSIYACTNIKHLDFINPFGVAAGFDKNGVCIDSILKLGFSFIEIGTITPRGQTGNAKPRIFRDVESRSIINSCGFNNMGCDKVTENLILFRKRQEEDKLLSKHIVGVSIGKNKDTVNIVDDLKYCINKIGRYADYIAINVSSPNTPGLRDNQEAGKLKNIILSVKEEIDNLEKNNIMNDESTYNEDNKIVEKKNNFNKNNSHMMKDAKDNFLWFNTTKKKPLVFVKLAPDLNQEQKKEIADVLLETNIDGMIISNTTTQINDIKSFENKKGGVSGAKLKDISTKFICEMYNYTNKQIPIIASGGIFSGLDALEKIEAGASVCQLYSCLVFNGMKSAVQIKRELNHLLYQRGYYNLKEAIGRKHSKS

[15] = inhibition of PAO1 biofilm formation – strain PAO1, LB-PBS medium, absorbance 600 nm, primary screen (AID 1176); note: test concentration not given here; settings: P. aeruginosa PAO1 growth/biofilm, A600, 12 h; higher = more signal
[16] = growth modulation of vineyard yeast isolate – strain RM11-1a, OD600, basal, 24 h, primary screen (AID 1177);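 note: cultures grown under basal conditions with no added stressor; test concentration not given here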; settings: S. cerevisiae RM11-1a growth, OD600, 24 h; higher = more signal, called active from +8 up or from −8 down
[17] = growth of efflux-deficient E. coli DRC39 – strain DRC39, OD650, 24 h, E. coli filamentation inducers, primary screen (AID 1178);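 note: growth measured as culture turbidity by optical density at 650 nm; test concentration not given here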; settings: E. coli DRC39 acrAB, higher = more signal, called active from +8 up or from −8 down
[18] = growth of efflux-deficient E. coli DRC39 – strain DRC39, OD650, 48 h, E. coli filamentation inducers, primary screen (AID 1179);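 note: screen aims at cell division blockers that make cells filament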; settings: E. coli DRC39 delta-acrAB growth, higher = more signal, called active from +8 up or from −8 down
[19] = viability profiling in RPMI8226 myeloma cells – cell-based, resazurin fluorescence, basal, 24 h, PK04 Diversity Set, profiling panel (AID 1180); settings: higher = more signal;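 note: RPMI8826 multiple myeloma cell line at 5000 cells per well; test concentration not given here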
[20] = biological target: E3 ubiquitin-protein ligase XIAP (Homo sapiens) (UniProt P98170); assay: small molecules binding XIAP protein – biophysical, small-molecule microarray, fluorescence 635 nm, primary screen (AID 1181); settings: higher = more signal;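 note: score merges 667 nm emission and signal to noise over triplicate slides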
Chain of E3 ubiquitin-protein ligase XIAP (Homo sapiens) (P98170 whole entry, looked up): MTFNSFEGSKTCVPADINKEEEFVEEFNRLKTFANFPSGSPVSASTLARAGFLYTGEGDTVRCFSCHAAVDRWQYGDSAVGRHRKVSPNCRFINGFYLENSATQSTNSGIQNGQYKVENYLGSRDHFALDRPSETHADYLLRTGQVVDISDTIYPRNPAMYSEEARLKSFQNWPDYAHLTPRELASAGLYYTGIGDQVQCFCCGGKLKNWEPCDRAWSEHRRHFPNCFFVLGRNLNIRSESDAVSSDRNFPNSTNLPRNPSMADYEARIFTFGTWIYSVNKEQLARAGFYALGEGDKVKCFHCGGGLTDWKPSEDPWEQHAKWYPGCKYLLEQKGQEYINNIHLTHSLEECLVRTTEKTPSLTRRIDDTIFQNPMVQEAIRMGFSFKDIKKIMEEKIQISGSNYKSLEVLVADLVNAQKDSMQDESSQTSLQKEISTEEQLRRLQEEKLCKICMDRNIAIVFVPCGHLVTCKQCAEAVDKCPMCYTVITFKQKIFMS

SMILES | z-score [1] | z-score [2] | z-score [3] | z-score [4] | z-score [5] | z-score [6] | z-score [7] | z-score [8] | z-score [9] | z-score [10] | z-score [11] | z-score [12] | z-score [13] | composite z-score [14] | z-score [15] | z-score [16] | z-score [17] | z-score [18] | z-score [19] | composite z-score [20]
O=C1O[C@@H](c2ccccc2)[C@@H](c2ccccc2)N2[C@@H](c3ccccc3OCCO)[C@]3(C(=O)Nc4ccc(C#CCCO)cc43)[C@@H](C(=O)NC[C@H](O)c3ccccc3)[C@H]12 | -0.31 | 0.323 | 0.997 | 0.16 | -0.0269 | -1.16 | 0.00583 (inactive) | -0.471 | -0.596 | 0.682 (inactive) | 0.5 | 1.29 (inactive) | 0.253 (inactive) | 0.873 (inactive) | 0.614 (inactive) | 2.96 (inactive) | 0.797 (inactive) | 0.367 (inactive) | -2.7 | -0.0669
[N-]=[N+]=NCc1ccccc1[C@@H]1OC(c2ccc(OCCCO)cc2)=N[C@]1(Cc1ccccc1N=[N+]=[N-])C(=O)NCC(O)CO (stereo not given in full) | -0.619 | 0.0728 | -0.326 | -1.78 | -1.57 | -0.686 | 0.265 (inactive) | -1.2 | -0.6 | -1.09 (inactive) | -0.897 | -0.815 (inactive) | -0.954 (inactive) | -0.728 (inactive) | 0.507 (inactive) | 0.628 (inactive) | -0.0582 (inactive) | 0.625 (inactive) | -1.47 | 0.243
Cc1ccccc1C(O)C1C=CC2C(=O)N(c3ccccc3)C(=O)C2N1Nc1ccccc1 (stereo not given) | -0.0545 | -1.17 | 1.8 | 0.928 | -0.645 | -0.978 | -0.703 (inactive) | -0.318 | -0.638 | 0.0292 (inactive) | -0.341 | -2.84 (inactive) | -0.516 (inactive) | 0.106 (inactive) | 0.956 (inactive) | 0.0725 (inactive) | -0.36 (inactive) | 0.372 (inactive) | -0.0175 | 0.265
CCOC(=O)C[C@H]1[C@H](OC(=O)Cc2ccc3c(c2)OCO3)[C@@H](NC(=O)c2ccc3ccccc3n2)c2cc(OCCCO)ccc2N1C(=O)Cc1ccc(OC)cc1 | 0.703 | 0.867 | 1.03 | 0.406 | -0.603 | 2.42 | -0.115 (inactive) | 0.167 | -0.882 | -0.64 (inactive) | 1.14 | -1.17 (inactive) | -0.175 (inactive) | -1.55 (inactive) | 0.477 (inactive) | -0.925 (inactive) | 1.12 (inactive) | 1.6 (inactive) | 0.29 | -0.232
CC(=O)OCC1C2CC[C@H]3C(OCc4ccc(F)cc4C(F)(F)F)OC[C@]4(C)[C@H]3C2=C(CN4C(=O)OC(C)(C)C)[C@H](C)C1COC(C)=O (stereo not given in full) | -0.647 | -0.0623 | -0.174 | -2.29 | -1.93 | 2.61 | -0.984 (inactive) | -0.606 | -1.3 | 0.892 (inactive) | -1.11 | 1.69 (inactive) | -1.34 (inactive) | 0.182 (inactive) | 1.14 (inactive) | 1.93 (inactive) | -1.47 (inactive) | -0.748 (inactive) | -1.18 | 0.691
C=C(CCCC)/C(=C/C[C@H](OC(=O)c1ccncc1)c1cccc(OCCO)c1)c1cnc2ccccc2c1 | 1.35 | -0.893 | 0.0815 | -3.37 | -2.3 | 0.99 | -1.16 (inactive) | -0.817 | -0.718 | 0.588 (inactive) | -0.0769 | 0.527 (inactive) | -0.737 (inactive) | -2.67 (inactive) | 0.236 (inactive) | -0.364 (inactive) | -0.566 (inactive) | -0.635 (inactive) | -0.82 | 0.291
CCCCCCc1nc(Cc2cc(OC)c(OC)c(OC)c2)cc2c1[Si](C(C)C)(C(C)C)O[C@H]2c1ccccc1 | -0.106 | -0.267 | -0.492 | -1.09 | -3.49 | 1.03 | -0.462 (inactive) | -0.566 | -0.116 | 2.45 (inactive) | 0.915 | 1.12 (inactive) | -0.111 (inactive) | 0.364 (inactive) | 0.374 (inactive) | 0.202 (inactive) | -0.373 (inactive) | -0.585 (inactive) | -0.83 | -0.491
O=C(O)[C@H](Cc1ccccc1)n1cc(C2(O)CCCCC2)nn1 | -0.53 | -1.54 | 0.105 | -0.364 | -0.361 | -1.14 | -0.569 (inactive) | 0.791 | -0.417 | 0.0465 (inactive) | -0.466 | -0.415 (inactive) | -0.625 (inactive) | -1.6 (inactive) | 0.055 (inactive) | -0.563 (inactive) | -0.128 (inactive) | -0.477 (inactive) | -0.88 | -0.0668
